Source: PubChem BioAssay (NCI)
The panel holds about 83,000 compounds, 20% with a hit somewhere; the sample as a whole holds those more often.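 Growth was measured after 48 h exposure to one concentration of compound in 96-well plates. Values under 10 count as active.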 Activity calls are given as the source filed them.

Legend:
Test in all cases: NCI-60 one-dose screen, 48 h (100 = growth as untreated, 0 = no growth, -100 = all killed)
Settings in all cases: 10 µM unless noted
NCI-H23 lung = test system: NCI-H23 lung
NCI-H226 lung = test system: NCI-H226 lung
HOP-62 NSCLC = test system: HOP-62 NSCLC
NCI-H460 lung = test system: NCI-H460 lung
HOP-92 NSCLC = test system: HOP-92 NSCLC
NCI-H522 lung = test system: NCI-H522 lung
A549/ATCC NSCLC = test system: A549/ATCC NSCLC
786-0 renal = test system: 786-0 renal
COLO 205 colon = test system: COLO 205 colon
DU-145 prostate = test system: DU-145 prostate
MALME-3M melanoma = test system: MALME-3M melanoma
MDA-MB-231 breast = test system: MDA-MB-231 breast
RXF 393 renal = test system: RXF 393 renal
SF-268 CNS = test system: SF-268 CNS
SF-295 CNS = test system: SF-295 CNS
SF-539 CNS = test system: SF-539 CNS
UACC-257 melanoma = test system: UACC-257 melanoma
M14 melanoma = test system: M14 melanoma
K-562 leukemia = test system: K-562 leukemia

Measured: growth

CC(C(=O)O)N1C(N)=NNC1c1ccccc1O (stereo unspecified)
inactive: NCI-H23 lung 86.3% | NCI-H226 lung 84.6% | HOP-62 NSCLC 81.5% | NCI-H460 lung 84.7% | HOP-92 NSCLC 77.7% | NCI-H522 lung 74.8% | A549/ATCC NSCLC 83.3% | 786-0 renal 104% | COLO 205 colon 103% | DU-145 prostate 102% | MALME-3M melanoma 85.6% | MDA-MB-231 breast 76.6% | RXF 393 renal 96.4% | SF-268 CNS 84% | SF-295 CNS 99.3% | SF-539 CNS 103% | UACC-257 melanoma 87.1% | M14 melanoma 96.9%

S=C=NP1(N=C=S)=NP(N=C=S)(N=C=S)=NP(N=C=S)(N=C=S)=NP(N=C=S)(N=C=S)=N1 (stereo unspecified)
inactive: NCI-H23 lung 97.7% | NCI-H226 lung 94% | HOP-62 NSCLC 85.4% | NCI-H460 lung 111% | HOP-92 NSCLC 93.2% | NCI-H522 lung 72.2% | A549/ATCC NSCLC 79.2% | 786-0 renal 89.4% | COLO 205 colon 118% | DU-145 prostate 113% | K-562 leukemia 86.4% | MALME-3M melanoma 91.4% | MDA-MB-231 breast 105% | RXF 393 renal 109% | SF-268 CNS 103% | SF-295 CNS 97.8% | SF-539 CNS 94.7% | UACC-257 melanoma 94.8% | M14 melanoma 93.4%

COc1ccc(Cn2cc3c(c2-c2cc(OC)c(OC)c(OC)c2)CCc2c(CO)noc2-3)cc1
active: NCI-H522 lung 9.75% | COLO 205 colon -23.6% | K-562 leukemia 7.1% | RXF 393 renal 2.44% | SF-539 CNS 3.55% | M14 melanoma 7.98%
inactive: NCI-H23 lung 38.3% | NCI-H226 lung 47.7% | HOP-62 NSCLC 35.2% | HOP-92 NSCLC 57% | A549/ATCC NSCLC 32.5% | 786-0 renal 45% | DU-145 prostate 19.4% | MALME-3M melanoma 94.8% | MDA-MB-231 breast 18% | SF-268 CNS 43% | SF-295 CNS 14.8% | UACC-257 melanoma 64.6%

Nc1ncnc2c1c(C(F)(F)F)cn2[C@@H]1O[C@H](CO)[C@@H](O)[C@H]1O
inactive: A549/ATCC NSCLC 10.5% | 786-0 renal 13.5% | DU-145 prostate 17.9% | MDA-MB-231 breast 15.7%
active: NCI-H23 lung 2.27% | NCI-H226 lung -13.8% | HOP-62 NSCLC -4.3% | NCI-H460 lung 7.65% | HOP-92 NSCLC -12.8% | NCI-H522 lung -14.1% | COLO 205 colon -42.1% | K-562 leukemia 5.69% | MALME-3M melanoma -16.9% | RXF 393 renal -45.2% | SF-268 CNS 7.4% | SF-295 CNS 7.79% | SF-539 CNS -31.7% | UACC-257 melanoma -5.51% | M14 melanoma 2.76%

Cc1nccc2c3ccc(OCc4cn(-c5ccc(Br)cc5)nn4)cc3n(CCCc3ccccc3)c12
inactive: NCI-H23 lung 51.2% | NCI-H226 lung 91% | HOP-62 NSCLC 110% | NCI-H460 lung 33.4% | HOP-92 NSCLC 99.7% | NCI-H522 lung 84.9% | A549/ATCC NSCLC 12.2% | COLO 205 colon 40.7% | DU-145 prostate 48.6% | K-562 leukemia 14.9% | SF-295 CNS 98.2%
active: 786-0 renal -71.4% | MALME-3M melanoma -61.1% | MDA-MB-231 breast -1.95% | RXF 393 renal -26.2% | SF-268 CNS -15.5% | SF-539 CNS -59.8% | UACC-257 melanoma -20% | M14 melanoma -81.7%

c1ccc2c(c1)Oc1cccnc1-n1nccc1-2
inactive: NCI-H23 lung 97.8% | NCI-H226 lung 77.3% | NCI-H460 lung 103% | HOP-92 NSCLC 90% | NCI-H522 lung 99.7% | A549/ATCC NSCLC 99.6% | 786-0 renal 103% | COLO 205 colon 119% | DU-145 prostate 110% | K-562 leukemia 104% | MALME-3M melanoma 103% | MDA-MB-231 breast 93.5% | RXF 393 renal 107% | SF-268 CNS 102% | SF-295 CNS 108% | SF-539 CNS 106% | UACC-257 melanoma 102%

Cl[C@@H]1CCO[C@H](c2cc3ccccc3c3ccccc23)C1
inactive: NCI-H23 lung 95.5% | NCI-H226 lung 89.8% | HOP-62 NSCLC 98.8% | NCI-H460 lung 99% | HOP-92 NSCLC 89.1% | NCI-H522 lung 82.6% | A549/ATCC NSCLC 93.6% | 786-0 renal 88.7% | COLO 205 colon 104% | DU-145 prostate 102% | K-562 leukemia 95.5% | MALME-3M melanoma 106% | MDA-MB-231 breast 90.2% | RXF 393 renal 98.8% | SF-268 CNS 97.9% | SF-295 CNS 96.4% | SF-539 CNS 95% | UACC-257 melanoma 93.4% | M14 melanoma 95.3%

CCOc1ccc(NC2=C(Cl)C(=O)c3ccccc3C2=O)cc1
active: K-562 leukemia -2.3%
inactive: NCI-H23 lung 39.6% | NCI-H226 lung 101% | HOP-62 NSCLC 95.1% | NCI-H460 lung 97.9% | NCI-H522 lung 62.7% | A549/ATCC NSCLC 97% | 786-0 renal 94.7% | COLO 205 colon 108% | DU-145 prostate 102% | MALME-3M melanoma 108% | MDA-MB-231 breast 80.2% | RXF 393 renal 105% | SF-268 CNS 94.2% | SF-295 CNS 94.3% | SF-539 CNS 90.9% | UACC-257 melanoma 97.6%
